Data from PubChem BioAssay.
Measured potencies and affinities stand elsewhere. Activity calls are given as the source filed them. How the calls were made is not given here.

These molecules were tested against Plasmodium falciparum protein kinase 6 (PK6, PF3D7_1337100) (UniProt Q8IDW1) (assay: PfPK6 kinase inhibitors, biochemical, TCAMS library (AID 1159586)). Conditions: recombinant PfPK6, Kinase-Glo ATP depletion luminescence.
Chain of Plasmodium falciparum protein kinase 6 (PK6, PF3D7_1337100) (Q8IDW1 1-305): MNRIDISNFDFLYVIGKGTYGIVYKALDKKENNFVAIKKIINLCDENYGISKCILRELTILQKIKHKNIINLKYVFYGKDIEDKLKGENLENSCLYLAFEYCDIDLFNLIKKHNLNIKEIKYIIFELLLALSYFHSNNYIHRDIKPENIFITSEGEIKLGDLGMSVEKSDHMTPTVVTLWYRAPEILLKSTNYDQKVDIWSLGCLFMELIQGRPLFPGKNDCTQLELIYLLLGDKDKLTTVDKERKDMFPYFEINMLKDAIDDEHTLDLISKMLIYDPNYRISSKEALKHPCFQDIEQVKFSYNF
With `O=C(Nc1ccc(-c2ccc(-c3nc4ccccc4[nH]3)cc2)cc1)Nc1ccc(Cl)c(Cl)c1` the outcome was “inactive”. For `O=C(Nc1cccc(Cl)c1)OC1CCCN2CCCCC12` (stereo not given), the outcome was “inactive”. In the case of `CCC(C)C(COC(=O)c1cc(OC)c(OC)c(OC)c1)N(C)CCN(C)C(COC(=O)c1cc(OC)c(OC)c(OC)c1)C(C)CC` (stereo not given), the outcome is reported as “inactive”. `COc1ccc(N2CCN(CCCCNCc3ccc(NC(=O)c4cc(Cl)cc(Cl)c4)cc3)CC2)c(OC)c1` was tested, and the outcome was “inactive”. In the case of `O=C(C=Cc1ccc(Cl)c(Cl)c1)NCCCCCN1CCC(CCCNC(=O)/C=C/c2ccccc2)CC1`, the outcome is reported as “inactive”. For `CCOc1ccc(CCCON2C(N)=NC(N)=NC2(C)C)cc1`, the outcome was “inactive”. In the case of `CNCc1ccc(CN(C)c2nc(N)c3cc(OC)c(OC)cc3n2)cc1`, the outcome is reported as “inactive”. For `COc1ccc2nccc([C@@H](O)CN3CCC(NCc4ccc5c(c4)NC(=O)C(C)S5)CC3)c2c1` (stereo not given in full), the outcome was “inactive”. In the case of `N#Cc1ccc2nc(-c3cc(-c4cccc(F)c4)cnc3N)[nH]c2c1`, the outcome is reported as “inactive”. `O=C(Nc1ccc(S(=O)(=O)N2CCCC2)cc1)c1cc(-c2cccnc2)nc2ccc(Cl)cc12` was tested, and the outcome was “inactive”. For `Cn1nc2ccc3ccccc3c2nc1=N`, the outcome was “inactive”. In the case of `CN(CCc1ccccn1)Cc1ccc(-c2ccc(-c3nc4ccccc4[nH]3)s2)cc1`, the outcome is reported as “inactive”. `O=C(COc1ccccc1)NC1CCN(c2ccnc3cc(Cl)ccc23)C1` (stereo not given) was tested, and the outcome was “inactive”. For `O=C(Cc1ccc(Cl)cc1)Nc1cc(Cl)ccc1Cn1cnc(N2CCNCC2)cc1=O`, the outcome was “inactive”. For `COc1ccccc1-c1nc2nc(N)nc(N)c2nc1-c1ccccc1OC`, the outcome was “inactive”. For `CCC(=O)c1ccc(-c2ccc(=O)n(CC(=O)N(CCN(CC)CC)Cc3ccc(-c4ccc(C(F)(F)F)cc4)cc3)n2)cc1`, the outcome was “inactive”. In the case of `CC(=O)Nc1ccc(C2NC(=O)NC(c3ccccc3)=C2c2nc3ccccc3s2)cc1` (stereo not given), the outcome is reported as “inactive”. With `Cc1cccc2[nH]c(-c3ccc(-c4cccc(CNCCCNS(C)(=O)=O)c4)cc3)nc12` the outcome was “inactive”. With `Cc1cccc2[nH]c(-c3ccc(-c4ccc(CNCCNC(=O)c5ccnn5C)cc4)cc3)nc12` the outcome was “inactive”. With `COc1cc(NC(=O)N2CCOC(CCN3CCC(c4ccccc4)CC3)(c3ccc(Cl)c(Cl)c3)C2)cc(OC)c1OC` (stereo not given) the outcome was “inactive”. With `CN1CCN(Cc2ccc(-c3ccc4c(Nc5ccc(F)cc5Cl)ccnc4c3)o2)CC1` the outcome was “inactive”. For `CN1CCN(CCCN(Cc2ccc(-c3ccc(CNC4CCCC4)cc3)cc2)C(=O)CCC2CCCC2)CC1`, the outcome was “inactive”. `N#Cc1cccc(C(=O)Nc2ccc(-c3ccc(CN4CCCC4)cc3)cc2)c1` was tested, and the outcome was “inactive”. With `C=CCc1cc(C2CCN(CCCCNC(=O)c3ccc(-c4ccc(C#N)cc4)cc3)CC2)c(OCC(N)=O)c2c1CCCC2` the outcome was “inactive”. For `CN(C)Cc1ccc(CN2CCN(CCOc3ccc(-c4ccc(Cl)cc4)cc3)CC2)o1`, the outcome was “inactive”. `COc1ccc2nccc([C@@H](O)CN3CCC(NCc4ccc5c(c4)NC(=O)CS5)CC3)c2c1` was tested, and the outcome was “inactive”. With `O=C(c1ccc([N+](=O)[O-])o1)N1CCN(c2nc3c(F)cc(F)cc3s2)CC1` the outcome was “inactive”. In the case of `CC1(C)C[C@@H]2C[C@@](C)(CN2C(=O)c2cc(C(C)(C)C)nn2Cc2ccccc2)C1`, the outcome is reported as “inactive”. In the case of `CCCCCCCNCc1c(O)ccc2c(CNCCCCCCC)c(O)ccc12`, the outcome is reported as “inactive”. In the case of `COc1cc2c(cc1OC)CN(CCCCNC(=O)c1ccc(NC(=O)c3cc(Cl)cc(Cl)c3)cc1)CC2`, the outcome is reported as “inactive”. For `COc1c(OC)c(OC)c2ccccc2c1CNCCCCCCNCc1c(OC)c(OC)c(OC)c2ccccc12`, the outcome was “inactive”. `Oc1ccccc1CN1CCC2(CCCN(Cc3ccccc3F)C2)C1` (stereo not given) was tested, and the outcome was “inactive”. For `CC(C)C(=O)NC(Nc1ccc([N+](=O)[O-])cc1)C(Cl)(Cl)Cl` (stereo not given), the outcome was “inactive”. `Fc1ccc2nc(-c3ccc(-c4cccc(CN5CCN(c6ccncc6)CC5)c4)cc3)[nH]c2c1` was tested, and the outcome was “inactive”. `O=C(NC1CCCCN(Cc2ccc3c(c2)OCCO3)C1)c1cc(-c2ccccc2F)cs1` (stereo not given) was tested, and the outcome was “inactive”. With `CN(C)c1cc(NC(=O)Nc2ccccc2)c2ccccc2n1` the outcome was “inactive”. For `CCc1c(CCNCCCCCCNCCc2ccc(OC)c(OC)c2C)ccc(OC)c1OC`, the outcome was “inactive”. For `CC(C)c1ccc(NC(=O)Nc2ccc(CCNCCCc3ccccc3)cc2)cc1`, the outcome was “inactive”. For `CCOc1ccc(NC(=O)c2cccc(CN3CCCN(Cc4cccc(O)c4)CC3)c2)cc1`, the outcome was “inactive”. For `CN(C)CCCOc1ccc(CN2CC[C@H](NC(=O)c3ccc(Cl)c(Cl)c3)C2)cc1Cl`, the outcome was “inactive”.
